# An excerpt weighted towards active compounds, which were near 6.6% of everything screened.
# Beta cell apopt: beta cell apoptosis inhibition; protection from apoptosis, % (concentration not given with the values); INS-1E cytokine-induced death, ATP luminescence, 48 h; percent of positive-control rescue, neutral wells zero; 300,000 tested, 0.8% active;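 active = Every replicate reaches about 75%, or at least half do and their mean reaches it too, limit read from the data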;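 also: higher means more ATP so stronger rescue from cytokine killing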
# Mdm2 MdmX PPI: inhibitors of human Mdm2/MdmX interaction; AID 485346; O15151+Q00987; SaOS-2 split-luciferase Mdm2/MdmX complementation, luminescence; inhibition, % at 8 µM; 330,000 tested, 3% active;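 active = inhibition of at least 50% at 8 µM in the primary screen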
# Target sequence (O15151 whole entry, looked up): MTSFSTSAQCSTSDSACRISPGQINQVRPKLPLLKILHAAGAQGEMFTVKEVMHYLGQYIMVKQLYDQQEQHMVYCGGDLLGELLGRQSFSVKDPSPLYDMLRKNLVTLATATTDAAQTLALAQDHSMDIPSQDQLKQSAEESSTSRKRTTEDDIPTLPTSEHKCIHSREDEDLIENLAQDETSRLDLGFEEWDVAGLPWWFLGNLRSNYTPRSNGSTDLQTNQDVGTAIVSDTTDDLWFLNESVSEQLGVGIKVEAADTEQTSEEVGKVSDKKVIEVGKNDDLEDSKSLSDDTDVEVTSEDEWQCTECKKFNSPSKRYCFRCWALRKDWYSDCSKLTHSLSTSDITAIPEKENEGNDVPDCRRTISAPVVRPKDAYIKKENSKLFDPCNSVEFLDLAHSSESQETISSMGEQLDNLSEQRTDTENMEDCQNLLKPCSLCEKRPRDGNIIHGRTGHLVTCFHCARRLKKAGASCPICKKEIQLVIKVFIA
# Target sequence (Q00987 whole entry, looked up): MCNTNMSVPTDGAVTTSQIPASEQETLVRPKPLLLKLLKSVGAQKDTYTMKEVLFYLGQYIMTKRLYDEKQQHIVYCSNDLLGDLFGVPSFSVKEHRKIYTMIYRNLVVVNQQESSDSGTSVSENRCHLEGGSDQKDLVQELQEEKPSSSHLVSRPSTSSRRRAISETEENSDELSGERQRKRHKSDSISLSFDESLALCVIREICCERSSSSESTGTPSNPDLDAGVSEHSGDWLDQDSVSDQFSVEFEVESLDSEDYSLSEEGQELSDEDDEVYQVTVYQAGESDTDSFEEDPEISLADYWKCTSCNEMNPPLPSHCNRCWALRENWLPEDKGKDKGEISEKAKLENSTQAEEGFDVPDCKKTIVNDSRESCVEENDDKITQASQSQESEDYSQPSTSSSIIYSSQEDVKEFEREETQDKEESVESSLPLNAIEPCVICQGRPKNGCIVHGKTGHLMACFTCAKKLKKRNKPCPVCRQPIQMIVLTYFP
# Gli-Sufu antag: blocks Gli-Sufu signaling in a luciferase reporter | Sufu-KO-LIGHT fibroblasts, Gli luciferase reporter luminescence | inhibition, % at 5 µM | 340,000 tested, 0.74% active;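 active = inhibition above about 55%, limit read from the data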
# GRIN3A LBD mod: modulates the human NR3A ligand-binding domain; Tm shift relative to glycine control, % at 25 µM; 340,000 tested, 2.5% active; NR3A LBD differential scanning fluorimetry, Tm shift; 0% = protein alone, 100% = glycine-bound protein;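 active = melting temperature shift of at least 10% of the positive control shift, at one fixed dose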
# CSC inhib: blocks cancer stem cells; cancer stem cell-like cells viability, luminescence; 300,000 tested, 1.1% active; inhibition, % at 7.5 µM; in the data active = inhibition above about 75%; tested in HMLE shEcad cells
# MPTP inh: inhibitors of mitochondrial permeability transition pore | isolated mouse mitochondria, Ca2+ swelling absorbance, 30 min | inhibition, % at 10 µM | 360,000 tested, 1.4% active;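 active = inhibition of 50% or more, scaled per plate between neutral and stimulator controls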
# Mdm2 MdmX conf: human Mdm2/MdmX binding inhibition, confirmed; AID 489028; shares compounds with Mdm2 MdmX PPI; inhibition, % at 8 µM; 10,000 tested, 55% active; luminescent assay; in the data active = inhibition above about 40%
# Full FLuc ctr: inhibits full-length luciferase, flagging false Mdm2/MdmX hits; shares compounds with Mdm2 MdmX PPI; SaOS-2 full-length luciferase counterscreen, luminescence; inhibition, % at 8 µM; 6,200 tested, 77% active; AID 504607;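 active = mean inhibition at 8 µM reaching about 37%, which flags the compound as non-specific, limit read from the data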;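 also: p53-null SaOS-2 cells with luciferase driven by a doxycycline-inducible promoter; compound on cells about two nights before reading with doxycycline added after day one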
# Numbers stand for hits; i = inactive; ? = inconclusive; nt = not tested or not shown.
SMILES,Beta cell apopt,Mdm2 MdmX PPI,Gli-Sufu antag,GRIN3A LBD mod,CSC inhib,MPTP inh,Mdm2 MdmX conf,others
Cc1cc(C)cc(NC(=O)C(Sc2nnc(C)c(=O)[nH]2)c2ccccc2)c1 (stereo not given),i,i,i,i,i,i,nt,
Cc1cccc(NC(=S)N(CCCN2CCCC2)Cc2cccn2Cc2ccc(Cl)cc2)c1,i,53.9,i,i,i,i,i,Full FLuc ctr=i
O=C(CCN1C(=O)/C(=C/c2cccs2)SC1=S)Nc1ccc(C(=O)O)cc1,i,i,i,i,nt,i,nt,
COc1ccc(Nc2nc(N)c([N+](=O)[O-])c(NC3CCCCC3)n2)cc1,i,69.7,i,10.9,100.9,i,i,
CC(C)[C@H]1C(=O)Nc2ccccc2N1C(=O)N[C@@H](Cc1ccccc1)C(=O)N[C@H](C(=O)O)c1ccccc1,i,i,i,i,i,i,nt,
COc1cccc(-c2ccc3ncnc(NCc4cccs4)c3c2)c1,i,64.2,i,i,i,i,50.8,Full FLuc ctr=39.4
CC(=O)Nc1ccc(N2C(=O)CC(Sc3nc(C)cc(C)n3)C2=O)cc1 (stereo not given),i,i,i,i,i,i,nt,
CC(CC(=O)Nc1nnc(C(C)(C)C)s1)c1ccccc1 (stereo not given),i,i,i,i,i,i,nt,
Cc1ccc(CN2CCC(c3cc(-c4ccc(Cl)cc4)n[nH]3)CC2)cc1,i,64,i,i,i,i,i,Full FLuc ctr=74
Cc1nn(-c2ccccc2)c(-c2ccccc2[N+](=O)[O-])c1CC#N,nt,nt,nt,nt,nt,i,nt,
Cc1ccc(C2(C)NC(=O)N(CC(=O)Nc3nc(-c4ccccn4)cs3)C2=O)cc1 (stereo not given),nt,59,i,i,i,i,49,Full FLuc ctr=64
COc1cc(NC(=O)c2cccs2)ccc1NC(=O)c1cc2ccccc2o1,i,89,i,i,i,i,52,Full FLuc ctr=117
O=C(Cn1cnc2c(oc3nc4c(cc32)CCCC4)c1=O)Nc1cccc(Cl)c1,i,57.0,i,i,i,i,i,
CC(C)CCn1c(=O)c2ccccc2n2c(CCC(=O)NCC3CCCO3)nnc12 (stereo not given),i,i,i,i,i,i,nt,
Cc1cc(N2C(=O)C(O)=C(C(=O)c3ccco3)C2c2ccccc2F)no1 (stereo not given),i,i,i,i,i,i,nt,
O=C(Nc1ccc2c(c1)OCCO2)c1cc(-c2ccccn2)nc2ccc(Br)cc12,i,74.0,i,i,i,i,40.7,Full FLuc ctr=72.3
O=C(NC1CCCCC1)c1ccc2c(c1)S(=O)(=O)c1ccccc1C2=O,i,i,i,i,i,i,nt,
CCC(=O)NC(c1cc(Cl)c2cccnc2c1O)C(C)C (stereo not given),105,53,i,i,i,i,53,Full FLuc ctr=i
O=[N+]([O-])c1ccc(-c2ccc(/C=N/Nc3nc(N4CCCCC4)nc(N4CCCCC4)n3)o2)cc1,nt,77.5,i,i,nt,i,i,Full FLuc ctr=74.7
CCCOc1c(OC)cccc1C1CC(=O)Nc2cc3c(cc21)OCCO3 (stereo not given),i,51.8,i,i,?,i,54.9,Full FLuc ctr=67.6
COCCCn1c(SCC(=O)N2CCOCC2)nnc1-c1ccco1,i,i,i,i,i,i,nt,
Cc1ncc(CO)c(/C=N/NC(=S)Nc2ccc(F)cc2)c1O,nt,i,i,i,nt,i,nt,
CC(C)C(=O)NNc1ccccc1,i,i,i,i,i,i,nt,
CC(C)(C)OC(=O)N1CCC(C(=O)Nc2ccc(C(=O)NCc3ccccc3)cc2)CC1,nt,nt,i,i,nt,i,nt,
CC(=O)c1sc(NC(=O)CCS(=O)(=O)c2ccc(Cl)cc2)nc1C,i,51,i,i,i,i,52,Full FLuc ctr=69
SMILES,Beta cell apopt,Mdm2 MdmX PPI,Gli-Sufu antag,GRIN3A LBD mod,CSC inhib,MPTP inh,Mdm2 MdmX conf,others
CCc1nc2ccc(C(=O)NCCc3ccc(OC)cc3)cc2nc1CC,i,i,i,i,i,i,nt,
CCCC(=O)NC(c1ccc(OC)c(OC)c1)c1cc(Cl)c2cccnc2c1O (stereo not given),91,73,i,i,i,i,60,Full FLuc ctr=i
COc1ccc(NC(=O)CN(C)CC(=O)Nc2cccc(C(C)=O)c2)cc1,i,i,i,i,i,i,nt,
O=C(Nc1cccc(Cl)c1)Nc1ccccc1C(=O)O,i,i,i,i,i,i,nt,
O=C(CCS(=O)(=O)c1ccccc1)Nc1nc2cc3c(cc2s1)OCCO3,i,57,i,i,i,i,i,
COc1ccccc1NC(=O)c1ccc(NC(=O)COC(=O)c2cccnc2Cl)cc1,i,i,i,i,i,i,nt,
Cc1ccc(Sc2c([N+](=O)[O-])c(=O)n(C)c3ccccc23)cc1,i,51,i,i,118,i,i,
COc1cccc(NC(=O)CN(C)C(=O)c2cc(-c3ccc(F)cc3)nc3ccccc23)c1,i,62,i,i,i,i,i,
CN(/N=C/c1ccc(O)cc1O)c1ncc(C(F)(F)F)cc1Cl,i,i,i,26,i,i,nt,
Cc1cc(C)c2oc(-c3ccc(Cl)c(NC(=O)c4ccc(C#N)cc4F)c3)nc2c1,i,69,i,i,i,i,i,
CCOc1ccc(Nc2oc(-c3ccco3)nc2C#N)cc1,i,i,i,i,nt,i,nt,
Cc1ccc(O)c(C(=O)/C=C/c2ccc3c(c2)OCCO3)c1,i,51.8,i,i,i,i,i,
COc1cc(C(C[N+](=O)[O-])c2c(N)n(C)c(=O)n(C)c2=O)ccc1O (stereo not given),i,i,i,i,i,i,nt,
COc1cccc2oc3ccc(C#CC4(N)CCCCC4)cc3c(=O)c12,i,96,i,i,i,i,i,
COc1ccc(Cn2c(=S)[nH]c3cc(C(=O)NCc4cccnc4)ccc3c2=O)cc1,i,74.3,i,i,i,i,i,
COc1cc(/C=C2\SC(=S)N(CC(=O)Nc3cccnc3)C2=O)cc(OC)c1OC,i,i,i,i,i,i,nt,
COCOCCn1cc(CN2CCS(=O)(=O)N(Cc3ccc(-c4ccc(F)cc4)cc3)C(CC(C)C)C2=O)nn1 (stereo not given),nt,nt,nt,nt,nt,i,nt,
Cc1ccc(C)c(N2CCN(C(=O)CCC(=O)Nc3nnc(C(F)(F)F)s3)CC2)c1,i,i,i,i,i,i,nt,
O=C(NCC1CCCO1)c1cc2c([nH]c3ccccc32)c(-c2cccc(Cl)c2)n1 (stereo not given),i,87.0,i,i,i,i,45.6,Full FLuc ctr=60.3
CS(=O)(=O)N1N=C(c2ccco2)CC1c1ccc(Cl)cc1 (stereo not given),i,i,i,i,i,i,nt,
CCSC1(SCC)N=C(N)C2(C#N)C(c3ccc(OC)c(OC)c3OC)C12C#N (stereo not given),i,69,i,i,i,i,50,Full FLuc ctr=i
CCOC(=O)CCCCCC(=O)Nc1ccc2c(c1)CC(=O)N([C@H](C)CO)C[C@H](C)[C@H](CN(C)S(=O)(=O)c1ccc(OC)cc1)O2,i,i,i,i,i,i,nt,
COc1ccc(-c2nnc(Nc3nc4c(OC)cccc4s3)o2)c(OC)c1,nt,68.0,i,i,nt,i,58.2,Full FLuc ctr=47.7

# Screening results (PubChem BioAssay)
